The results in this text go back to PubChem BioAssay (NCATS).

Records with an inconclusive call do not appear. Active and inactive are the calls of the source. Calls come from the whole dose curve; as a rule, active = well fitted inhibition curve with a large enough effect; inconclusive = small, poorly fitted or top-dose-only effect; inactive = no such curve, though single readings can be large or run the other way.
Potency is the fitted concentration of half-maximal effect.

The test in a line: qHTS assay for measurement of the activity of small molecule inhibitors on Zika virus induced Caspase-3 activity in human iPSC derived neural progenitor cells (hNPCs) (AID 1224857). For activity change, negative = inhibition: % of control where 0% means no effect. Note: nearly all actives have a fitted effect of over 65% in size. The conditions noted are these: hNPCs ZIKV-induced caspase-3/7, Caspase-Glo luminescence, 6 h; series mostly up to 45.7 µM; activity change, negative = inhibition: at the top concentration. The essentials: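 Percent inhibition of virus-induced caspase-3/7 luminescence (Caspase-Glo), scaled between uninfected cells and Zika-infected cells. hNPCs received compound 1 hr before ZIKV at 2 FFU/cell, with 6 hours infection at 37 C.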
For orientation: qHTS replaces the single test concentration by a dilution series.
With `C[C@@H]1C[C@H]2[C@@H]3CCC4=CC(=O)C=C[C@]4(C)[C@@]3(F)[C@@H](O)C[C@]2(C)[C@@]1(O)C(=O)CO`, the “activity change, negative = inhibition” value is 3.96% (inactive).

Regarding `N#Cc1c(N(CC(=O)O)CC(=O)O)sc(C(=O)O)c1CC(=O)O`, the “activity change, negative = inhibition” value was 5.41% (inactive).

Consider `CCCCCCCCCCCCCC(=O)N[C@H](CO)[C@H](O)c1ccc([N+](=O)[O-])cc1`, for which the “activity change, negative = inhibition” value is -6.93% (inactive). As to `C=C1c2cccc(O)c2C(O)=C2C(=O)[C@@]3(O)C(O)=C(C(N)=O)C(=O)[C@@H](N(C)C)[C@@H]3[C@@H](O)[C@H]12`, the “activity change, negative = inhibition” value was -28.3% (inactive). The same measure, in the same setting: the result for `CCC(=C(CC)c1ccc(O)cc1)c1ccc(O)cc1` reads 35% (inactive); that for `CN1C(=O)C[C@H](C(=O)N[C@@H](Cc2cnc[nH]2)C(=O)N2CCC[C@@H]2C(N)=O)NC1=O`, 11.7% (inactive). As for `CC1(C)[C@H]2CC[C@]3(C)[C@@H](C(=O)C=C4[C@@H]5C[C@@](C)(C(=O)O)CC[C@]5(C)CC[C@]43C)[C@@]2(C)CC[C@@H]1O`, the “activity change, negative = inhibition” value was 1.85% (inactive). On the same count and under the same terms, the result for `CN1CCc2c(n(Cc3ccc(C(=O)NO)cc3)c3ccccc23)C1` reads 27.4% (inactive); that for `Cc1[nH]c(C=C2C(=O)Nc3ccc(S(=O)(=O)N(C)c4cccc(Cl)c4)cc32)c(C)c1C(=O)N1CCN(C)CC1`, -11.7% (inactive). As for `CCC(C)SSc1ncc[nH]1` (stereo not drawn), the Potency was 26.4 µM (active). Regarding `O=C(O)C1=CC(O)C(O)[C@H](O)C1` (stereo partly drawn), the “activity change, negative = inhibition” value is 21.2% (inactive).

On to `CC(=O)OCC(=O)[C@@]12OC(C)(C)O[C@H]1C[C@H]1[C@@H]3C[C@H](F)C4=CC(=O)C=C[C@]4(C)[C@@]3(F)[C@@H](O)C[C@@]12C`, for which the “activity change, negative = inhibition” value is 23.3% (inactive). For `CN(C)c1ccc(-c2nc3ncc(Cl)c(N4CCN(CC(=O)Nc5nccs5)CC4)c3[nH]2)cc1`, the “activity change, negative = inhibition” value is -3.39% (inactive).
